Screens (PubChem)
Only a selection was taken, and hits are over-represented in it overall.
HDAC3 inhib = HDAC3 deacetylase inhibitors, primary screen, biochemical, fluorescence, cell-free homogeneous; AID 2718, 2010; recombinant HDAC3, fluorogenic peptide/trypsin coupled; 0.15% of 320,000 active; inhibition, % at 8.3 µM; Histone deacetylase 3 (Homo sapiens), O15379; in the data active = inhibition above about 26%, passing the limit was not always enough; inconclusive = no clear call, values can overlap the other calls
NPR2 activator = human GC-B receptor activators, primary screen, HEK293 GC-B cells, cGMP TR-FRET, EC30 CNP; 0% at EC30 CNP, 100% saturating CNP; 0.11% of 370,000 active; activation, % at 10 µM; AID 1920062, 2024;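 active = activation at 10 µM reaching about 35% in either raw or pattern-adjusted values, limit read from the data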
ALR inh = inhibitors of human ALR sulfhydryl oxidase, primary screen, biochemical, H2O2 detection, HRP-luminol luminescence, single point. purified ALR, DTT oxidation. AID 485317, 2010. inhibition, % (no concentration beside the values). 3.8% of 290,000 active;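 active = mean replicate inhibition above about 79%, with every replicate also reaching it, limit read from the data; inconclusive = only one of the two criteria met; inactive = mean below limit and not every replicate reaching it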
Target sequence (P55789 whole entry, looked up): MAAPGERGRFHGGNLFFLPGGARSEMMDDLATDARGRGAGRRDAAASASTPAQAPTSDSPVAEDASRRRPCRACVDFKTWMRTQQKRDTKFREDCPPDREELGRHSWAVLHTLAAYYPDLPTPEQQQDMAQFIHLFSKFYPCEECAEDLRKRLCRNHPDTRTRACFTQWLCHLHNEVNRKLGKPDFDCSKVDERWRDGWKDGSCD
NPR1 activator = GC-A stimulated cGMP production enhancers – HEK293 GC-A cells, cGMP TR-FRET, EC30 ANP, primary screen; Atrial natriuretic peptide receptor 1 (Homo sapiens), P16066; 0% at EC30 ANP, 100% saturating ANP; activation, % at 10 µM; 0.14% of 370,000 active; in the data active = activation above about 40%
Large screens that a line does not name were inactive; ! = not active in a repeat.

CCOC(=O)C1C(C(=O)Nc2cccc(C(F)(F)F)c2)C1C(=O)NC(C)C (stereo not given)	none
N=C(N)c1ccc(/C=C/c2ccc(C(=N)N)cc2O)cc1	HDAC3 inhib 50
CCn1c(CCCNC(=O)c2cccs2)nc2ccccc21	ALR inh 97.8 (no result: HDAC3 inhib)
COCCCNC(=O)c1cccc2c(-c3ccnn3C)coc12	none (no result: HDAC3 inhib, ALR inh)
Cc1nc(CS(=O)(=O)c2ccc(Cl)cc2)cc(Sc2ccc(Cl)cc2)n1	none
Oc1[nH]c2ccccc2c1N=Nc1nc2ccccc2s1	ALR inh 88
COc1ccc(C(=O)NC(=S)N2CCN(c3ccccc3O)CC2)cc1	ALR inh 99
CCCn1c(=NC(=O)CCS(=O)(=O)c2ccccc2)sc2cc(S(N)(=O)=O)ccc21	none
CCCCOc1ccc(C(=O)NC)cc1	none
COc1ccccc1N1CCN(C2CCCN(C(=O)CCc3cnccn3)C2)CC1 (stereo not given)	none
CCOC(=O)Cc1c(C)nc2c(-c3ccccc3)c(-c3ccccc3)[nH]n2c1=O	none (no result: HDAC3 inhib, ALR inh)
O=C(NC(=S)N1CCCc2ccccc21)c1ccccc1	ALR inh 99
Cc1nnc(SCc2cc(=O)[nH]c(=S)[nH]2)s1	none
CN1Cc2cc(C(=O)c3ccccc3O)cnc2NC1=O	ALR inh 87.4
O=C(CCSc1ccc(Cl)cc1)N1CCN(c2ccc(O)cc2)CC1	ALR inh 100 (no result: HDAC3 inhib)
CC1SC(=S)N(c2ccc(N(C)C)cc2)C1=O (stereo not given)	ALR inh 99
COC(=O)[C@]12C[C@H](CC(=O)N3CCC(c4ccccc4)CC3)C(=O)N(CCC3=CCCCC3)C1=C[C@H](C1CCCC1)O[C@@H]2C	none (no result: HDAC3 inhib, ALR inh)
O=C(CC1C(=O)NCCN1Cc1ccc(F)cc1)NCCN1CCCc2ccccc21 (stereo not given)	ALR inh 99
Cn1c(CNS(=O)(=O)c2ccc(Br)cc2)n[nH]c1=S	ALR inh 91
CCOC(=O)c1c(NC(=O)CSC(=S)N2CCOCC2)sc(C)c1C	ALR inh 98
COc1ccc2c(c1)[C@]1(C(=O)N2C)C2=C(CCCC2=O)Oc2cc(C)oc(=O)c21	none (no result: HDAC3 inhib, ALR inh)
Cc1cc(-c2n[nH]c(=S)n2N=Cc2ccc(-c3ccccc3)cc2)n[nH]1	none (no result: HDAC3 inhib, ALR inh)
Cc1nc2ccc(S(=O)(=O)NC(C(=O)NCc3ccco3)C(C)C)cc2s1 (stereo not given)	none
COc1cccc(NC(=S)NC2CC(C)CC(C)(C)C2)c1 (stereo not given)	none (no result: HDAC3 inhib, ALR inh)
CC(C)(C)CCN1CCC[C@H](NC(=O)COc2ccc(F)c(Cl)c2)C1	none (no result: HDAC3 inhib, ALR inh)
C=CC1=CCN(S(=O)C(C)(C)C)[C@H]1CCO (stereo not given in full)	none (no result: HDAC3 inhib, ALR inh)
O=C(N/N=C/c1ccsc1)c1c[nH]c2ccccc12	none
Nc1nnnn1/N=C/c1ccc(O)cc1	ALR inh 95.7
C/C(N)=C(/C#N)C(=O)COC(=O)c1cc2c(s1)CCCC2	none
COc1ccccc1OCC(=O)NNC(=O)CCCC(=O)NNC(=O)COc1ccccc1OC	none
O=C(CCN1C(=O)c2ccccc2S1(=O)=O)N1CCN(c2ccccc2)CC1	ALR inh 88
Cc1cc(O)ccc1N=Cc1c(C(F)(F)F)[nH][nH]c1=O	ALR inh 99.0
Cc1cc(C(=O)CSc2nnc(N)s2)c(C)n1C1CC1	ALR inh 97.8
Cc1nc(NS(=O)(=O)c2ccccc2C)c2c3c(sc2n1)CCC3	ALR inh 97
COc1cccc(CC(=O)O[C@@H]2CCC[C@@]3(C(=O)N(Cc4ccccc4)c4ccccc43)[C@H]2NC(=O)CCc2ccccc2)c1	none (no result: HDAC3 inhib, ALR inh)
O=C(Cc1cccs1)N/N=C\c1ccc(O)cc1	ALR inh 98
Cc1ccc(Cn2c(N/N=C/c3ccncc3)nc3c2c(=O)n(C)c(=O)n3C)cc1	ALR inh 97
O=C(O)Cn1c(SCc2cccc3ccccc23)nc2ccccc21	ALR inh 97.8
COc1cc(/C=C(/C(=O)c2cccs2)c2nc3ccccc3[nH]2)cc(OC)c1O	ALR inh 99.7
Cc1ccc2nccc(C(=O)N3CCCC(Nc4ccc(F)cc4)C3)c2c1 (stereo not given)	ALR inh 98
CN1OC[C@@H]2CN(C(=O)c3ccc([N+](=O)[O-])cc3)[C@H](c3ccccc3Br)C[C@@H]21	none (no result: HDAC3 inhib, ALR inh)
O=C(CSCc1ccc(Cl)cc1)Nc1ccc(Br)cc1C(=O)O	ALR inh 96
COCc1[nH]nc2c1C(c1ccc3c(c1)OCO3)N(Cc1ccccc1)C2=O (stereo not given)	none (no result: HDAC3 inhib, ALR inh)
Cc1ccc2c(CC(=O)OC3CCOC3=O)coc2c1 (stereo not given)	NPR1 activator 43.0
CCOC(=O)c1ccc(NC(=O)NCCc2cnc[nH]2)cc1	none
c1csc(CNc2ncnc3ccc(-c4ccc5c(c4)OCO5)cc23)c1	NPR2 activator 32!
Cc1cc(NC(=O)CSc2nc(-c3ccco3)cc(C(F)(F)F)n2)no1	none
N=C1/C(=C\c2ccc(OC(=O)c3ccco3)cc2)C(=O)N=C2SC(N3CCCCC3)=NN12	none
CCN1C(=O)C(=O)N(CC(=O)c2cc(C)n(C3CC3)c2C)C1=O	ALR inh 89.1
O=C(NCC1CCCO1)c1cccc(S(=O)(=O)N2CCCCC2)c1 (stereo not given)	none (no result: HDAC3 inhib, ALR inh)
CCC(=O)/C=C1/Sc2ccc(OC)cc2N1CC	ALR inh 77
CC/C=C(\NC(C)=O)c1ccccc1	none
O=[N+]([O-])c1cc(-c2ccc(C(=S)N3CCOCC3)o2)ccc1Cl	none
COc1cc(/C=N/Nc2nc3ccccc3[nH]2)cc(Br)c1OCC(=O)N(C)C	ALR inh 98.9
COc1ccc2ccccc2c1C1CC(=O)N2CN(Cc3ccco3)CSC2=C1C#N (stereo not given)	HDAC3 inhib 44.4
Cc1ccc(S(=O)(=O)N(C)C)cc1NC(=O)Cn1c(CN2CCOCC2)nc2ccccc2c1=O	none
Cc1ccc2c(CC(=O)NNC(=O)c3ccccc3)coc2c1	none
O=C1NC[C@@H](CCCCN2C[C@H](Cc3ccc(O)cc3)N(Cc3ccccc3)C(=O)C2=O)N(CCC2CCCCC2)C1=O	none (no result: HDAC3 inhib, ALR inh)
C/C=C/c1ccc2c(c1)O[C@H](CN(C)CC1CCOCC1)[C@@H](C)CN([C@H](C)CO)S2(=O)=O	none (no result: HDAC3 inhib, ALR inh)
C=CCN1C(=O)/C(=C\c2ccc(Cl)cc2)N=C1SCC(=O)NC1CCCCC1	none (no result: NPR2 activator, NPR1 activator)
COc1cccc(NC(=O)CSc2nnc(COc3ccc4c(c3)CCCC4)o2)c1	none
CN(CC(=O)N1CCOCC1)C(=O)CSc1nc2ccccc2s1	none
CCC(=O)Nc1ccc(-c2csc(NNC(C)=O)n2)cc1	ALR inh 99
Cc1[nH]c2ccccc2c1-c1nc2ccccc2[nH]1	ALR inh 89.3
O=S(=O)(c1ccc(-c2csc(-c3cccnc3)n2)cc1)N1CCCC1	ALR inh 97
COc1ccccc1N1CCN(C2CCCN(C(=O)CCc3c(C)noc3C)C2)CC1 (stereo not given)	ALR inh 94
CC(=O)NCC(=O)OC(C)C(=O)Nc1ccc(C(C)=O)cc1 (stereo not given)	none
Cc1cc(NC(=O)CSc2nc3c([nH]c4ccccc43)c(=O)n2-c2ccccc2F)no1	NPR1 activator 72.8
